# Test results taken from PubChem BioAssay AID488922 (Johns Hopkins Ion Channel Center, 2010).
# Hit rate of the full screen: of about 310,000 compounds, about 3,800 (1.2%) were called active.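 Rule for the calls: active = ratio B-score over 3 SD below the library mean, with starting fluorescence within 5 SD of its mean; inactive = the rest, inconclusive results apart.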 What follows is part of a selection rich in actives, with near analogues and random picks from the rest.
# Target: Potassium channel subfamily K member 9 (Homo sapiens) (UniProt Q9NPC2)
# Test: blockers of human TASK-3 (KCNK9) channel – HEK293 cells, thallium flux, primary screen (AID 488922);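 for B-score: negative B-score means less thallium flux so channel inhibition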
# Settings: HEK293 KCNK9, FluxOR thallium flux fluorescence, at 10 µM; hits give low values
# Sequence of Potassium channel subfamily K member 9 (Homo sapiens) (Q9NPC2 whole entry, looked up): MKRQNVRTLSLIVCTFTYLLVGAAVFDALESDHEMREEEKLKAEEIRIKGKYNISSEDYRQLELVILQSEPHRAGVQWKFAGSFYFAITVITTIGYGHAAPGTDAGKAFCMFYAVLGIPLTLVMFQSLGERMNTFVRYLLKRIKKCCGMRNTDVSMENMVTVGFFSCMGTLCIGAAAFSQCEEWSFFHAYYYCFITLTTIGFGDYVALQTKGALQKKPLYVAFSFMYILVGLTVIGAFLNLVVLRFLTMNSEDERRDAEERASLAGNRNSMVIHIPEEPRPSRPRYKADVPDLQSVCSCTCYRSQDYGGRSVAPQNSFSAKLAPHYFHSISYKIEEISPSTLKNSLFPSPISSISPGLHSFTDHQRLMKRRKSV
row,Structure (SMILES),B-score
1,COCCN(Cc1nc(-c2ccc(C(F)(F)F)cc2)no1)C(C)C,inactive
2,CNC(=S)N1N=C(c2ccccc2)CC1c1ccc(Br)cc1 (stereo not given),inactive
3,C[n+]1cc(-c2ccccc2)oc1-c1ccccc1,inactive
4,COc1ccc(C2NC(=O)N(C)C(C)=C2[N+](=O)[O-])cc1 (stereo not given),inactive
5,O=C(COC(=O)c1cccc(Br)c1)Nc1cccc2c1C(=O)c1ccccc1C2=O,inactive
6,CN=C1SC(CC(=O)Nc2ccc(C(=O)O)cc2)C(=O)N1C (stereo not given),inactive
7,CCNC(=O)NC(=O)C(C)OC(=O)c1cc(S(=O)(=O)N2CCCCCC2)ccc1OC (stereo not given),inactive
8,CC(C)[C@@H](NC(=O)OC(C)(C)C)C(=O)NCC1CCC(C(=O)N[C@@H](Cc2ccccc2)C(=O)O)CC1 (stereo not given in full),inactive
9,Cc1scc(C(=O)NNC(=S)NCc2ccccc2)c1C,inactive
10,Cc1cc(Cl)ccc1OCc1nc(-c2ccncc2)no1,inactive
11,CCOC(=O)N1CCN(C(=O)c2ccc3c(c2)N(Cc2ccc(C)cc2)CCS3)CC1,inactive
12,O=C(NCc1ccccc1)c1onc(CSc2ccncc2)c1C(=O)NCc1ccccc1,inactive
13,Cc1n[nH]c(=O)c2c1nnn2Cc1ccc(F)cc1,inactive
14,O=P(O)(CN1CCCCCC1)C1Cc2ccccc2C1,inactive
15,O=C(NCc1ccccn1)Nc1ccc(Cl)cc1,inactive
16,O=C(Nc1ccccc1N1CCN(c2ccccc2)CC1)c1cccc(F)c1,inactive
17,O=C(NCc1ccco1)c1nc(-c2ccccc2)n(-c2ccccc2)n1,inactive
18,CCc1cc(=O)oc2cc(OCC(=O)N3CCCc4ccccc43)ccc12,inactive
19,C(=N\Nc1ccc2ccccc2n1)/c1ccc2c(c1)OCO2,-6.68 (active)
20,Cc1cccc(C)c1NC(=S)N(Cc1cccnc1)Cc1ccccc1Cl,inactive
21,CCCOc1ccc2c3c(c(=O)oc2c1OCCC)CCC3,-13.7 (active)
22,COc1ccccc1-c1nc(SC)n[nH]1,inactive
23,CCOC(=O)N1CCC(NC(=O)CN2C(=O)COc3ccc(C(C)(C)C)cc32)CC1,inactive
24,CN(c1ccccc1)c1ccc(/C=c2\s/c(=C(/C#N)C(=O)C(C)(C)C)n(Cc3ccco3)c2=O)cc1,inactive
25,O=C(COc1ccc(Cl)cc1Cl)NCCCNC(=O)c1cnccn1,inactive

row,Structure (SMILES),B-score
1,CCOc1ccc(C2c3[nH]c4ccccc4c3CCN2Cc2cccn2-c2ncccn2)cc1 (stereo not given),-9.89 (active)
2,COc1ccc(C2CC(c3cccs3)=Nc3ccccc3S2)cc1OC (stereo not given),-8.55 (active)
3,Cc1c(C(=O)N2CC(C)OC(C)C2)sc2nc(-c3ccccc3)cn12 (stereo not given),inactive
4,CCOC(=O)Cc1cc(=O)[nH]c(=O)[nH]1,-8.45 (active)
5,Cc1ccc(-n2nc(-c3ccco3)cc2C(=O)NCc2cccnc2)cc1,inactive
6,Cc1ccc2c(c1)N(CC(=O)N(Cc1ccccn1)Cc1ccco1)C(=O)C(C(C)C)O2 (stereo not given),inactive
7,O=C(COc1ccc2ccccc2c1)N1CCN(C(=O)c2cccs2)CC1,inactive
8,COc1cc(Cl)c(C)cc1NC(=O)CSc1nnc(-c2cccnc2)n1Cc1ccco1,inactive
9,O=[N+]([O-])/C=C/c1ccc2c(ccn2Cc2ccccc2)c1,-9.63 (active)
10,CCc1ccc(NC(=O)Cn2nc(C)c([N+](=O)[O-])c2C)cc1,inactive
11,Cc1ccc(OCCCn2c(=O)oc3ccccc32)cc1,inactive
12,CC(C)(C)c1nnc(NC(=O)C2c3ccccc3Oc3ccccc32)s1,inactive
13,Cc1cccc2cc(CN(Cc3nnnn3Cc3ccccc3)C3CCCC3)c(=O)[nH]c12,-11.5 (active)
14,CCOc1ccc2[nH]c(=O)c(CN(Cc3nnnn3CCc3ccccc3)CC3CCCO3)cc2c1 (stereo not given),-9.63 (active)
15,Oc1ccc(/C=N/N(Cc2ccccc2)c2ccccc2)cc1,-7.55 (active)
16,COc1ccc(Nc2ncnc3ccc(Br)cc23)c(OC)c1,inactive
17,Cc1ccc(-c2csc(NCCc3nc4cc(Cl)c(Cl)cc4n3CCOCCO)n2)cc1,-9.6 (active)
18,O=C(/C=C/c1cccc(C(F)(F)F)c1)N1CCN(c2ccccn2)CC1,inactive
19,COc1ccc(Cl)cc1NC(=O)COC(=O)C(CC(C)C)N1C(=O)C2CC=CCC2C1=O (stereo not given),inactive
20,COc1ccc(C(=O)N(Cc2ccc(N(C)C)cc2)C2CCS(=O)(=O)C2)cc1 (stereo not given),inactive
21,O=C(NNS(=O)(=O)c1ccc(F)cc1)c1ccc([N+](=O)[O-])cc1Cl,inactive
22,COC(=O)c1noc(C)c1-c1ccnn1C(=O)c1ccc(Cl)cc1,inactive
23,Cc1ccc(CNC(=O)CCS(=O)(=O)c2ccc3c(c2)CC(C)N3C(=O)C2CC2)o1 (stereo not given),inactive
24,O=C(c1cc(-c2ccc(O)cc2)on1)N1CCCc2ccccc21,inactive
25,O=C(N/N=C/c1ccccn1)c1cccc(NC(=O)c2ccc(Cl)cc2)c1,-8.92 (active)

row,Structure (SMILES),B-score
1,CCCn1c(SCC(=O)Nc2ccc(C)c(S(=O)(=O)N3CCOCC3)c2)n[nH]c1=O,inactive
2,Cn1c(C(=O)OC(C(=O)NC2CCCCC2)c2ccccn2)cc2sccc21 (stereo not given),inactive
3,CN(Cc1c(F)cccc1Cl)C(=O)CNC(=O)c1ccc2c(c1)OCO2,inactive
4,Cc1ccc(C2=NN(C)c3nc4ccccc4n3C2)cc1,-8.17 (active)
5,CCOc1ccc(NC(=O)N(CC(C)C)CC(C)C)cc1,inactive
6,CCCn1nc(Oc2nc(NC(C)C)nc(N(C)C)n2)ccc1=O,inactive
7,O=C(N/C(=C\c1ccc([N+](=O)[O-])cc1)C(=O)N1CCCCC1)c1ccco1,inactive
8,CCCCN(CCCC)CC(O)Cn1c2ccccc2c(=O)c2ccccc21 (stereo not given),inactive
9,Cc1cc(C)n(CCNS(=O)(=O)c2ccc(Cl)cc2)n1,inactive
10,CCCCNC(=O)N1CCN(S(C)(=O)=O)CC1,inactive
11,Cn1nc(-c2ccccc2)c(CSc2cccc(Cl)c2)c1Cl,-8.39 (active)
12,COc1ccccc1N1CCN(c2ccc([N+](=O)[O-])nc2)CC1,inactive
13,COc1ccccc1NC(=O)C1=C(C)Nc2nc3ccccc3n2C1c1cccs1 (stereo not given),inactive
14,Cc1ccc(-c2csc(-c3c[nH]c4ccccc34)n2)cc1,inactive
15,O=C1/C(=C/c2cccs2)CCC1C1CCCC1 (stereo not given),inactive
16,CCCn1c(C(O)c2cc(OC)ccc2OC)nc2ccccc21 (stereo not given),inactive
17,Cc1c(NS(=O)(=O)c2ccc(NC3CCCC3)c([N+](=O)[O-])c2)c(=O)n(-c2ccccc2)n1C,inactive
18,COc1ccc(-n2c(=O)[nH]c3cc(C(=O)NCCc4ccc(OC)c(OC)c4)ccc3c2=O)c(OC)c1,inactive
19,O=C(Nc1c2c(nc3ccccc13)CCCC2)c1ccccc1Br,inactive
20,CC(C)C(=O)NC(=S)Nc1ccccc1F,inactive
21,CC(C)(C)SCCSC1=CC(=O)CC(c2ccccc2)C1 (stereo not given),inactive
22,Cc1cc(NC(=O)CSc2nc3cc(Cl)ccc3c(=O)n2Cc2ccco2)no1,inactive
23,O=C(Cn1nnc(N2CCCCC2)n1)c1ccc(Cl)c(Cl)c1,inactive
24,Cc1nn(CC(=O)NCc2ccccn2)c(C)c1[N+](=O)[O-],inactive
25,CN1CCN(C2Cc3ccc(Cl)cc3Sc3ccc(F)cc32)CC1 (stereo not given),inactive

row,Structure (SMILES),B-score
1,CCc1ccccc1NC(=O)CCOc1ccccc1,inactive
2,O=C(COc1ccc(NC(=O)c2ccccc2[N+](=O)[O-])cc1)c1ccc(F)cc1,inactive
3,O=C(Nc1ccccc1)O/N=C1/CCCc2occc21,inactive
4,CCCCC(=O)NNC(=S)NC(=O)C(c1ccccc1)c1ccccc1,inactive
5,CC1=NN(C(=O)c2ccc(Br)cc2)C(O)(c2ccccc2)C1 (stereo not given),inactive
6,O=C(COC(=O)c1ccc[nH]c1=O)Nc1ccc2c(c1)OC(F)(F)O2,inactive
7,CCc1ccc(C(CNc2nc(C(F)(F)F)nc3ccccc23)N(C)C)cc1 (stereo not given),inactive
8,COc1cccc(CNc2nc3nc4c(c(=O)n3[nH]2)CCC4)c1,inactive
9,CCc1cc2c(=O)n(-c3ccccc3)c(SCC(=O)O)nc2s1,inactive
10,COc1ccc(S(=O)(=O)N2CCN(C(=O)N(C)C)C2C)cc1 (stereo not given),inactive
11,CN(C(=O)CCN1C(=O)/C(=C/c2ccccc2F)SC1=S)C1CCS(=O)(=O)C1 (stereo not given),inactive
12,O=C(CN1C(=O)/C(=C/c2ccccc2F)Sc2ccccc21)NCc1cccnc1,inactive
13,CCOC(=O)C1CCc2nc3ccccc3c(=O)n21 (stereo not given),inactive
14,OCCCNc1nc(-c2ccccc2)c2cc(Cl)ccc2n1,inactive
15,Cc1cc(=O)oc2c1ccc1ccccc12,inactive
16,O=C(Nc1cc(C(F)(F)F)ccc1Cl)C(=O)N1CCCCC1,inactive
17,COc1ccc(C2Nc3ccccc3C(=O)N2Cc2ccccc2)cc1Cn1nnc2ccccc21 (stereo not given),-8.45 (active)
18,COc1cnc(SCc2ccc(Cl)c(Cl)c2)nc1Cl,inactive
19,COc1ccc(C(CCN(Cc2ccc(OC)c(OC)c2)C(=O)CCl)c2ccccc2)cc1 (stereo not given),-11 (active)
20,CCc1ccccc1NC1c2ccccc2C(=O)N1c1cccnc1 (stereo not given),inactive
21,O=C1CCN(CCCc2ccccc2)CCN1CCO,inactive
22,COc1ccc(C(C)C)cc1S(=O)(=O)Nc1ncn[nH]1,inactive
23,COc1ccccc1C(=O)NCc1nnc(SC(C)C(=O)Nc2nccs2)n1C (stereo not given),inactive
24,CCOC(=O)c1ccc(S(=O)(=O)N(CCO)Cc2cc3cc(OC)c(OC)cc3[nH]c2=O)cc1,inactive
25,COCCNc1cc(-c2ccccc2)nc2cc(-c3cccc(F)c3)nn12,-9.68 (active)

row,Structure (SMILES),B-score
1,CCc1ccc(N(CC)c2ncnc3nc[nH]c23)cc1,inactive
2,CCCC1NC(=S)NC(C)=C1C(C)=O (stereo not given),inactive
3,CCOC(=O)C1CCCN(S(=O)(=O)c2ccc(-n3cnnn3)c(C)c2)C1 (stereo not given),inactive
4,CC(C)CCNC(=O)C(C)N(C(=O)Cn1nnc(-c2ccc(F)cc2)n1)C1CCCC1 (stereo not given),-8.61 (active)
5,CCOC(=O)C(C)Sc1nc2ccccc2c(=O)n1CC1CCCCC1 (stereo not given),-11.7 (active)
6,COc1ccc(OC)c(C(=O)c2coc3ccc(OC)cc23)c1,-15 (active)
7,COc1ccc2cc(CCl)c(Cl)nc2c1,inactive
8,COc1ccccc1CC(=O)NCCc1c[nH]c2ccccc12,inactive
9,COc1ccc2nc(Nc3nc(-c4cc5ccccc5oc4=O)cs3)sc2c1,-6.66 (active)
10,O=C(CN1CCN(c2ccc(F)cc2)CC1)Nc1ccccc1,inactive
11,OCCCNC(c1ccccc1)c1ccc(O)cc1 (stereo not given),inactive
12,CCCCCCOC(=O)NCC(O)c1ccccc1 (stereo not given),inactive
13,COc1ccccc1NC(=O)CSc1nc2sc(C)c(C)c2c(=O)n1Cc1ccco1,-9.54 (active)
14,O=[N+]([O-])c1c(NCCO)cc(Sc2nc3ccccc3s2)c2nonc12,inactive
15,O=C(CNC(=O)c1cccnc1)N/N=C/c1cc(Br)c(O)c(Br)c1,inactive
16,CCN(C(=O)COC(=O)c1cc(NS(=O)(=O)c2ccc(Cl)c([N+](=O)[O-])c2)ccc1O)C1CCCCC1,inactive
17,COc1ccc(C2CC(c3cccs3)=NN2C(=O)CSc2nncs2)cc1OC (stereo not given),inactive
18,COc1cc(NC(=O)Nc2ccc(C)cc2)cc([N+](=O)[O-])c1,inactive
19,S=c1nc2ccccc2c2nc(-c3cccnc3)[nH]n12,inactive
20,CN(c1ccccc1)S(=O)(=O)c1cccc(NC(=O)Cc2c(F)cccc2Cl)c1,-15.5 (active)
21,C=CCNC(=O)COC(=O)c1ccccc1C(=O)N(C)C1CCCCC1,-6.84 (active)
22,Cc1ccc(C(=O)Cc2nnc(C)s2)cc1,inactive
23,CC(=O)Nc1ccc(S(=O)(=O)NC(C)C(=O)OCC(=O)NC2CCCC2)cc1 (stereo not given),inactive
24,CCNCCC(=O)N1c2ccccc2Sc2ccc(NC(=O)OCC)cc21,inactive
25,CCOC(=O)c1c(NC(=O)CNC2CCCc3ccccc32)sc(C(N)=O)c1C (stereo not given),inactive
